According to PubChem BioAssay (NCI):
Compounds without any hit were thinned out: in the full panel of roughly 83,000, 20% have a hit.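 Note: values are percent growth. 100 is the growth of untreated cells, values between 100 and 0 indicate rising inhibition; between -100 and 0 indicates cell death.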 The source made the active and inactive calls. How the source made its calls: active means growth percent below 10; inactive means the rest.

test system: NCI-H23 lung; assay: NCI-60 one-dose screen, 48 h (100 = growth as untreated, 0 = no growth, -100 = all killed); settings: 10 µM unless noted

| Compound | growth |
| --- | --- |
| CC(C)CSc1nc(Nc2ccccc2)c(C#N)c(-c2ccc(F)cc2)n1 | 38.7% (inactive) |
| CCCCC(=O)Nc1c(C(=O)Nc2ccccc2)sc2nc3c(cc12)C(OC(=O)CCCC)CCC3 (configuration not stated) | 95.6% (inactive) |
| COC(=O)[C@]1(C)CCC[C@]2(C)[C@H]3C[C@H]4C(C(C)C)=C[C@]3(CC[C@H]21)[C@@H]1C(=O)N(CCC#N)C(=O)[C@@H]14 | 93.7% (inactive) |
| CCN1CCN(c2ccc(NC(=O)Nc3nc4ccc(-c5ccccc5OC)cc4s3)cc2)CC1 | -16.8% (active) |
| C[C@H]1[C@H](C)CC[C@]2(C(=O)OCCOCCOCC[P+](c3ccccc3)(c3ccccc3)c3ccccc3)CC[C@]3(C)C(=CC[C@@H]4[C@@]5(C)CC[C@H](OC(=O)C(Cl)Cl)C(C)(C)[C@@H]5CC[C@]43C)[C@H]12 | 5.49% (active) |
| COc1ccc(/C(=N\O)c2cc(C)c(OC)c(C)c2)cc1O | 45.9% (inactive) |
| O=C(Nc1nccs1)c1noc2ccccc12 | 91.9% (inactive) |
| CCOc1ccccc1C(=O)/C=C/c1cc2ccccc2[nH]c1=O | -55.2% (active) |
| Cc1ccc(-c2nc(C#N)c(S(=O)(=O)N(C)CCO)o2)cc1 | 80.3% (inactive) |
| Cc1ccc(C2CC(c3ccc(Nc4nc(NCCO)nc(NCCO)n4)cc3)=NN2c2ccc(Cl)cc2)cc1 (configuration not stated) | 71.8% (inactive) |
| CN(C)CCCn1c2c(c3cc(-c4cccc(S(N)(=O)=O)c4)ccc3c1=O)C(=O)c1ccccc1-2 | 57.4% (inactive) |
| C=C(C)[C@@H]1CC[C@]2(C(=O)OCCOCCOCC[P+](c3ccccc3)(c3ccccc3)c3ccccc3)CC[C@]3(C)[C@H](CC[C@@H]4[C@@]5(C)CC[C@H](OC(=O)C(Cl)Cl)C(C)(C)[C@@H]5CC[C@]43C)[C@@H]12 | 0.446% (active) |
| COC(=O)/C=C/c1cc(OC(C)=O)c2c(c1)C(C(=O)OC)C(c1ccc(OC(C)=O)c(OC(C)=O)c1)O2 (configuration not stated) | 21.3% (inactive) |
| O=C(Nc1ccc(S(=O)(=O)NC2CCCCCC2)cc1)C(c1ccccc1)S(=O)(=O)c1ccc(F)cc1 (configuration not stated) | 9.28% (active) |
| COc1ccc2cc(/C=C3\N=C(c4cc(OC)c(OC)c(OC)c4)OC3=O)c(OC)nc2c1 | 101% (inactive) |
| N#Cc1ccc(C2C3=C(CCCC3=O)OC3=C2C(=O)c2ccccc2C3=O)cc1 (configuration not stated) | 44.9% (inactive) |
| COCCOCCOCc1n(Cc2ccc3ccccc3c2)c2ccccc2[n+]1Cc1ccc2ccccc2c1 | 5.56% (active) |
| CC(=O)Nc1c(C(=O)Nc2ccccc2)sc2nc3c(cc12)C(OC(C)=O)CCC3 (configuration not stated) | 98% (inactive) |
| CCc1ccc(OCc2ccccc2C(=O)Nc2ccc3nc(C)cc(N)c3c2)cc1 | -73.2% (active) |

| Compound | growth |
| --- | --- |
| COc1ccc(C2C(c3ccccc3)C(=O)N2c2cc(OC)c(OC)c(OC)c2)cc1I (configuration not stated) | 24.6% (inactive) |
| COc1cc(/C=C/C(=O)c2cccs2)ccc1OCc1ccc(Cl)nc1 | 77.5% (inactive) |
| C=C1C(=O)O[C@H]2[C@H]1CC/C(COC(=O)CCCCCCC(=O)OC/C1=C/CC[C@@]3(C)O[C@H]3[C@H]3OC(=O)C(=C)[C@@H]3CC1)=C\CC[C@@]1(C)O[C@@H]21 | 25.1% (inactive) |
| COc1ccc(C2CC(c3ccc(OC)cc3O)=NN2c2ccc(S(N)(=O)=O)cc2)cc1 (configuration not stated) | 65.6% (inactive) |
| CCCn1cc(/C=N\N=C2\C(=O)Nc3ccc(C)cc32)c2ccccc21 | 48% (inactive) |
| N#Cc1c(-c2ccc(Cl)cc2)cc(-c2cc3ccccc3o2)nc1SCC(=O)c1ccc(Cl)cc1 | 91.7% (inactive) |
| CCCCCCCCCCCCCC1=NCC[N+]1(CCO)Cc1ccccc1 (configuration not stated) | -67% (active) |
| Nc1c(C(=O)Nc2cccc3ccccc23)sc2nc3c(cc12)CCCCC3 | 44.8% (inactive) |
| Cc1c(Cl)cccc1NC(=O)c1sc2nc3c(cc2c1N)CCCCCC3 | 42.7% (inactive) |
| N#Cc1c(-c2ccc(F)cc2)nc(N=Nc2c(O)[nH]c3ccc(Cl)cc23)nc1N1CCOCC1 | 37.4% (inactive) |
| Cc1ccccc1NC(=O)c1sc2nc(C)c(C(C)O)cc2c1N (configuration not stated) | 79% (inactive) |
| COc1cc(F)c(-c2nc3c(C)cccc3n2Cc2c(F)cccc2F)c(F)c1 | 79.8% (inactive) |
| Oc1ccc(CNNc2ccnc3c(O)cccc23)c2cccnc12 | 31.6% (inactive) |
| CC1(C)Cc2c(Br)c(Br)c(Br)c(OCC(O)CN3CCOCC3)c2O1 (configuration not stated) | 93.9% (inactive) |
| CCCCCOC(=O)c1ccccc1O | 112% (inactive) |
| C=C1C(=O)O[C@H]2[C@H]1CC/C(COC(=O)CCCCCCCCC(=O)OC/C1=C/CC[C@@]3(C)O[C@H]3[C@H]3OC(=O)C(=C)[C@@H]3CC1)=C\CC[C@@]1(C)O[C@@H]21 | -37.5% (active) |
| C=C1C(=O)O[C@H]2[C@H]1CCC(/C=N/c1ncc(Br)cc1N)=C\CC[C@@]1(C)O[C@@H]21 | 49.2% (inactive) |
| O=C1CCC23OC(c4ccccc4N12)C(O)C(O)C3O (configuration not stated) | 102% (inactive) |
